Screens (PubChem)
Hits are enriched below; roughly 27% of the tested compounds scored in any of these assays.
sEH inh: blocks human soluble epoxide hydrolase activity; inhibition, % at 2 µM; 91,000 tested, 0.34% active; recombinant human sEH enzymatic activity assay; AID 707; in the data active = inhibition above about 80%
sEH act: increases human soluble epoxide hydrolase activity; P34913; purified human sEH enzymatic activity, activator screen; activation, % at 2 µM; 91,000 tested, 0.04% active; AID 717; in the data active = activation above about 37%
CYP2C9 inhib: blocks human cytochrome P450 2C9; P11712; CYP2C9 Supersomes, luciferin-H conversion, luminescence; inhibition, % at 5 µM; 96,000 tested, 20% active;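 active = blocking of liver enzyme CYP2C9 beyond about 50% at 5 µM, limit read from the data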
Target sequence (P11712 whole entry, looked up): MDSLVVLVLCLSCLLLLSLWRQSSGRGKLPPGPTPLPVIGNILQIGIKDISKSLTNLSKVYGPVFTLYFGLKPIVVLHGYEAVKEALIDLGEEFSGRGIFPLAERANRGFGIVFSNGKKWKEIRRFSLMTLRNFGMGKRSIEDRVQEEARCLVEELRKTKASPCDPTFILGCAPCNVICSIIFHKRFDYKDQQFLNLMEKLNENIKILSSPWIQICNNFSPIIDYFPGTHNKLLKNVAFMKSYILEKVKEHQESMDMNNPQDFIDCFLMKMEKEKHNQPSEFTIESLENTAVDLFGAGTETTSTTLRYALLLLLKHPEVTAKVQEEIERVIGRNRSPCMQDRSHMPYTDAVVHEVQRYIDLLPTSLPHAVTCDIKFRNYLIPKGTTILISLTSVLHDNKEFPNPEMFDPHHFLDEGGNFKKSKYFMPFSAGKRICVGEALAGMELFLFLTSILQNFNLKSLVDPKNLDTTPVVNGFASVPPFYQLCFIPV
CYP2C9 activ: CYP2C9 (human) activation; recombinant CYP2C9, luciferin-H conversion, luminescence; hits give high values; factor 1 = untreated enzyme, 0 = blocked; activation factor at 5 µM; 96,000 tested, 1.4% active; AID 1024;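 active = activation factor of 2 or more for CYP2C9 at a 5 µM dose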;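 note: 0 = sulfaphenazole-blocked wells and 1 = vehicle-only wells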
CYP2C19 inh: human CYP2C19 inhibition | P33261 | CYP2C19 Supersomes, luciferin-H EGE luminescence, 30 min | inhibition, % at 5 µM | 96,000 tested, 21% active | AID 778;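 active = CYP2C19 inhibition above a set limit at 5 µM in the primary screen, cut at about 50% in these data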;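 note: plate controls were negative control wells for no effect and 2.5 mM tranylcypromine positive control for full effect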
CYP2C19 act: cytochrome P450 2C19 (human) activation; AID 1025; activation factor at 5 µM; recombinant CYP2C19, luciferin-H EGE luminescence; hits give high values; 0 = fully inhibited enzyme, 1 = untreated enzyme; 96,000 tested, under 10 active;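 active = activation factor of at least 2 at 5 µM in the primary screen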;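 note: 0 = wells with 2.5 mM tranylcypromine and 1 = vehicle-only wells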
Starred values were filed as active, the others as inactive; nt = no result given.

SMILES	sEH inh	sEH act	CYP2C9 inhib	CYP2C9 activ	CYP2C19 inh	CYP2C19 act
C=CCNS(=O)(=O)c1ccc(OCC(=O)OCC)cc1	-3	2	27	0.7	2	1
CCCOC(=O)C1=C(C)NC2=C(C(=O)CCC2)C1c1cc(OC)ccc1OC (stereo unspecified)	1	-1	78*	0.2	67*	0.3
O=S(=O)(NCC(c1cccnc1)N1CCN(c2ccccc2)CC1)c1cccs1 (stereo unspecified)	-3	4	71*	0.3	92*	0.1
CCCCSc1nnc2n(CCc3ccccc3)c(=O)c3c4c(sc3n12)COC(C)(C)C4	5	-2	51*	0.5	80*	0.2
COc1cccc(C(=O)Nc2cc(C(F)(F)F)ccc2Cl)c1	10	-10	-174	2.7*	32	0.7
COc1ccccc1CNC(=O)C1CCN(S(=O)(=O)c2cccc3cccnc23)CC1	13	-12	-154	2.5*	64*	0.4
CCOc1nc2ccccc2nc1NS(=O)(=O)c1ccccc1	nt	nt	39	0.6	-9	1.1
Cc1ccc(SC(C)C(=O)Nc2ccc(S(=O)(=O)N3CCOCC3)cc2)cc1 (stereo unspecified)	14	-12	60*	0.4	37	0.6
COC1(c2ccccc2)NC(=S)NN=C1c1ccccc1 (stereo unspecified)	8	-8	82*	0.2	48	0.5
C=CCc1ccc(OCC(O)CN2CCC(Cc3ccccc3)CC2)c(OC)c1 (stereo unspecified)	4	-4	-7	1.1	55*	0.5
CCN(CC)c1ccc(-n2c(C)c(C(C)=O)c(C(C)=O)c2C)cc1	-10	12	80*	0.2	67*	0.3
Cc1cc(NC(=O)c2cccc(S(=O)(=O)N3CC(c4ccccc4)CC3=O)c2)no1 (stereo unspecified)	8	-9	-12	1.1	11	0.9
CCCCn1c(SCC(=O)Nc2nccs2)nc2ccccc2c1=O	2	0	18	0.8	8	0.9
Nc1nonc1NC(=O)CSc1nc2ccccc2s1	4	-3	8	0.9	79*	0.2
CC1CCc2nc(NC(=O)Cc3cccs3)sc2C1 (stereo unspecified)	10	-8	20	0.8	11	0.9
OCCNc1nc(Nc2ccccc2)nc2ccccc12	-4	7	nt	nt	nt	nt
Cc1cc(C)cc(C(=O)N2CC(C)OC(C)C2)c1 (stereo unspecified)	6	-9	88*	0.1	0	1
CCOC(=O)c1nnc(-c2ccccc2)nc1NCc1ccc(Cl)cc1	4	-2	48	0.5	14	0.9
CCC(C)C1C(C#N)=C(N)Oc2n[nH]c(C)c21 (stereo unspecified)	14	-16	nt	nt	nt	nt
CC1(C)NC(=O)N(CC(O)CN2CCOCC2)C1=O (stereo unspecified)	6	-6	45	0.6	56*	0.4
Cc1nc2ncnn2c(C)c1Cc1ccc(Cl)cc1	8	-8	73*	0.3	95*	0
CCC(=O)Nc1nonc1-c1nc2ccccc2n1CC(C)C	nt	nt	66*	0.3	18	0.8
Cc1nnc(NC(=O)c2ccc3ccccc3c2)o1	-17	19	2	1	6	0.9
CCOC(=O)C(CCCOc1ccccc1C)C(=O)OCC	-12	14	47	0.5	16	0.8
C=CCSc1nnc(-c2ccccc2N=Cc2c(C)[nH]n(-c3ccccc3)c2=O)c(=O)[nH]1	-6	6	99*	0	48	0.5
SMILES	sEH inh	sEH act	CYP2C9 inhib	CYP2C9 activ	CYP2C19 inh	CYP2C19 act
CCOC(=O)C1=C(N)Oc2ccc3ccccc3c2C1c1cccnc1 (stereo unspecified)	-5	10	nt	nt	nt	nt
Cc1cc(C)nc(SCC(=O)N/N=C\c2sccc2C)n1	-1	3	20	0.8	55*	0.4
COC(=O)[C@@H](NC(=O)Nc1ccccc1F)C(C)C	1	0	-4	1	17	0.8
COc1ccc(CC(NC(C)=O)C(=O)NC2CCN(c3c4c(nc5ncnn35)CCC4)CC2)cc1 (stereo unspecified)	nt	nt	5	0.9	3	1
O=C(Nc1ccc(Oc2ccc3ccccc3c2)cc1)c1ccco1	8	-8	-17	1.2	19	0.8
C=CCn1c(SCC(=O)c2cc(C)n(CCOC)c2C)nc2sc(C)c(C)c2c1=O	-6	6	28	0.7	22	0.8
COc1cccc(Cn2cnc3c(NS(=O)(=O)c4ccc(Cl)cc4Cl)c(C)c(C)cc32)c1	-6	8	40	0.6	35	0.7
COc1ccc(C(=O)CSc2nnc(-c3cnccn3)n2Cc2ccco2)cc1	-21	20	54*	0.5	40	0.6
COC(=O)C1=C(C)N=C2SCCC(=O)N2C1c1ccc(C(=O)OC)cc1 (stereo unspecified)	0	0	55*	0.5	88*	0.1
O=C(c1ccccc1)c1nnc(-c2ccncc2)o1	4	-4	19	0.8	71*	0.3
Cc1cccc(OCC(=O)N/N=C/c2cn[nH]c2-c2ccc(Cl)c(Cl)c2)c1	-3	6	57*	0.4	22	0.8
CC(C)C[C@H](NC(=O)OC(C)(C)C)c1nnc(SCc2ccccc2)o1	2	0	65*	0.4	74*	0.3
Cc1cccc(C(=O)OCc2cnc(Cl)s2)c1	-4	4	0	1	17	0.8
S=C(NCc1cccnc1)Nc1ccc(Cl)c(Cl)c1	4	-3	98*	0	92*	0.1
O=C(COc1ccc(Cl)cc1Cl)Nc1ccc2nc3n(c(=O)c2c1)CCCC3	8	-9	46	0.5	21	0.8
O=C(CCc1nc(-c2ccccc2F)no1)NC1CCCCCC1	20	-19	28	0.7	27	0.7
CCN(CC)S(=O)(=O)c1ccc(-c2nnc(SCC(=O)c3ccc(OC)cc3)o2)cc1	6	-5	24	0.8	-6	1.1
CCN1/C(=C/C(C)=O)Sc2ccc(OC)cc21	-2	2	24	0.8	37	0.6
COc1ccc(C(c2nnnn2CS(=O)(=O)c2ccc(C)cc2)N2CCN(c3ncccn3)CC2)cc1 (stereo unspecified)	1	5	nt	nt	nt	nt
COc1cc(-c2nc(S(=O)(=O)c3ccc(C)cc3)c(N3CCOCC3)o2)cc(OC)c1OC	-11	9	51*	0.5	33	0.7
O=C(c1ccc(CS(=O)(=O)Cc2ccc(Cl)cc2)o1)N1CCCC1	nt	nt	40	0.6	30	0.7
Cc1ccc(-c2nn3c(C)nnc3c3ccccc23)cc1S(=O)(=O)NCc1ccccc1	2	1	46	0.5	28	0.7
COc1ccccc1CN1CC(C(=O)NCc2cccnc2)CC1=O (stereo unspecified)	6	-2	1	1	8	0.9
COc1ccccc1NC(=O)CCn1c(=O)sc2ccccc21	7	-6	nt	nt	nt	nt
CNC(=O)c1sccc1SCc1ccc(Cl)cc1Cl	0	-3	38	0.6	75*	0.2
CS(=O)(=O)N1CCN(CC2CC3C=CC2C3)CC1 (stereo unspecified)	-9	7	-1	1	5	1
CCc1nnc(NC(=O)CCN2C(=O)c3ccccc3C2=O)s1	-11	8	7	0.9	12	0.9
